Here are results for 8 molecules from PubChem BioAssay (EPA / NIEHS).

Inconclusive results are not listed. Calls of active or inactive are those of the source. How the source made its calls, unless noted: active means hit-call score of the fitted dose curve at least 0.9, where 1 is the maximum; inactive means score below 0.9.

Read-out in test [1]: Transforming growth factor beta 1 (TGFb1), TGFB1 (gene 7040)
Put plainly: BSK_BE3C_TGFb1: BioMAP Diversity Plus: BE3C Assay for Transforming growth factor beta 1 (TGFb1) Biomarker Activity (AID 2283036;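 further: TGF-b1 protein level measured by ELISA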). The following applies: primary human bronchial epithelial cells; actives raise or lower the signal. In a few lines: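 TGF-b1 measured via ELISA, 24 h after chemical dosing of human bronchial epithelial cells (BE3C). Overt cytotoxicity assessed in parallel by SRB (0.1%, TCA-fixed, 560 nm); analysis bidirectional relative to DMSO.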

A short description of test [2]: BSK_CASM3C_SRB: Viability Assessment in the BioMAP Diversity Plus: CASM3C Assay (AID 2283050).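 Further: total protein by SRB staining as cytotoxicity measure in parallel cultures.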 To be noted: primary human coronary artery smooth muscle cells.
Read-out in test [3]: Transforming growth factor beta 1 (TGFb1), TGFB1 (gene 7040)
In words: BSK_KF3CT_TGFb1: BioMAP Diversity Plus: KF3CT Assay for Transforming growth factor beta 1 (TGFb1) Biomarker Activity (AID 2283072). To be noted: primary human keratinocytes with fibroblasts; actives raise or lower the signal. In a few lines: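 TGF-b1 ELISA on a 24 h dosed co-culture of human keratinocytes and foreskin fibroblasts; cytotoxicity tracked in parallel cultures by SRB staining.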

Read-out in test [4]: CD40, CD40 (gene 958)
Put plainly: BSK_LPS_CD40: BioMAP Diversity Plus: LPS Assay for CD40 Biomarker Activity (AID 2283076). To be noted: primary human HUVEC with PBMC; actives raise or lower the signal. In a few lines: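 In the LPS system of human endothelial cells with peripheral blood mononuclear cells, CD40 levels were read by ELISA 24 h post-treatment. Signal changes in either direction were fitted against the DMSO baseline, with parallel SRB protein staining.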

Read-out in test [5]: Tumor necrosis factor (Homo sapiens) (UniProt P01375)
Put plainly: BSK_LPS_TNFa: BioMAP Diversity Plus: LPS Assay for Tumour Necrosis Factor alpha (TNFa) Biomarker Activity (AID 2283085).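 On AC50: TNFa protein level quantified by ELISA in the co-culture.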 To be noted: primary human HUVEC with PBMC; actives raise or lower the signal. In a few lines: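 ELISA-based TNFa endpoint in a human endothelial–PBMC co-culture sampled 24 h post-exposure. Curves were fitted in both directions using DMSO as baseline of activity.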

Read-out in test [6]: Vascular cell adhesion molecule 1 (VCAM1), VCAM1 (gene 7412)
Put plainly: BSK_LPS_VCAM1: BioMAP Diversity Plus: LPS Assay for Vascular cell adhesion molecule 1 (VCAM1) Biomarker Activity (AID 2283086). To be noted: primary human HUVEC with PBMC; actives raise or lower the signal. In a few lines: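 Measured by ELISA: VCAM-1 in LPS-activated HUVEC/PBMC co-cultures 24 h after treatment. Values reflect bidirectional fitting with DMSO as baseline.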

Read-out in test [7]: CD40, CD40 (gene 958)
In words: BSK_SAg_CD40: BioMAP Diversity Plus: SAg Assay for CD40 Biomarker Activity (AID 2283088). To be noted: primary human HUVEC with PBMC; actives raise or lower the signal. In a few lines:
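CD40 is measured by fluorescence ELISA in an endothelial/PBMC primary human co-culture at 24 h post-dose. Fitting is bidirectional, DMSO baseline. Parallel SRB staining (560 nm) flags cytotoxicity.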

Read-out in test [8]: CD69, CD69 (gene 969)
In words: BSK_SAg_CD69: BioMAP Diversity Plus: SAg Assay for CD69 Biomarker Activity (AID 2283089).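 On AC50: cell surface CD69 protein quantified by ELISA with fluorescence detection.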 The following applies: primary human HUVEC with PBMC; actives raise or lower the signal. In a few lines: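 Primary human vascular co-culture (umbilical vein endothelium with peripheral blood mononuclear cells) exposed to test chemical for 24 h. CD69 levels quantified by fluorescence ELISA; DMSO served as negative control for bidirectional fitting.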

Read-out in test [9]: Monocyte Chemoattractant Protein-1 (MCP1), CCL2 (gene 6347)
Put plainly: BSK_SAg_MCP1: BioMAP Diversity Plus: SAg Assay for Monocyte Chemoattractant Protein-1 (MCP1) Biomarker Activity (AID 2283090). The following applies: primary human HUVEC with PBMC; actives raise or lower the signal. In a few lines: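 Values derive from bidirectional fitting of ELISA-measured MCP1 against DMSO controls. Readings were taken 24 h after dosing human vascular endothelial cells co-cultured with peripheral blood mononuclear cells under superantigen stimulation.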

Read-out in test [10]: Monokine induced gamma interferon (MIG), CXCL9 (gene 4283)
Put plainly: BSK_SAg_MIG: BioMAP Diversity Plus: SAg Assay for Monokine induced gamma interferon (MIG) Biomarker Activity (AID 2283092). To be noted: primary human HUVEC with PBMC; actives raise or lower the signal. In a few lines:
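Endothelial cells and PBMC were co-cultured, exposed to test chemicals, and sampled 24 h later. MIG was measured by ELISA, and responses were fitted in both directions relative to DMSO.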

Test [11] in a line: BSK_SAg_Proliferation: Cell Proliferation Assessment in the BioMAP Diversity Plus: SAg Assay (AID 2283095).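 Further: relative cell number as total protein by SRB absorbance in sub-confluent culture.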 To be noted: primary human HUVEC with PBMC. In a few lines:
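A human primary co-culture of umbilical vein endothelium and blood mononuclear cells receives compound; relative cell number is quantified at 96 h by SRB staining and 560 nm absorbance, with DMSO-referenced bidirectional curve fitting.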

Test [12] is described as follows: BSK_SAg_SRB: Viability Assessment in the BioMAP Diversity Plus: SAg Assay (AID 2283096).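 Further: cells read one day after compound addition; hits may be either gain or loss of signal compared with DMSO.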 To be noted: primary human HUVEC with PBMC. In a few lines: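 SRB absorbance at 560 nm served as the viability read-out. Cells (HUVEC plus peripheral blood mononuclear cells) were TCA-fixed and stained 24 h post-dosing; activity fitted in both directions against DMSO controls.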

The nature of test [13]: BSK_BT_PBMCCytotoxicity: PBMC Cytotoxicity Assessment in the BioMAP Diversity Plus: BT Assay (AID 2284225).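 Further: PBMC viability measured by Alamar Blue dye reduction fluorescence.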 To be noted: primary human B cells with PBMC. In a few lines: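 Primary human co-culture of B cells and PBMC, pre-dosed 1 h then activated with SEB and TSST-1. Cytotoxicity is taken from Alamar Blue dye reduction, added for 6 h at the end of a 90 h incubation.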
Read-out in test [14]: Secreted IgG (sIgG), gene 3500
Put plainly: BSK_BT_sIgG: BioMAP Diversity Plus: BT Assay for Secreted IgG (sIgG) Biomarker Activity (AID 2284226). The following applies: primary human B cells with PBMC. In a few lines: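 In this multiplexed co-culture system, ELISA quantifies sIgG 24 h post-treatment. Endpoint analysis uses positive fitting direction, DMSO negative control.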

The nature of test [15]: BSK_BT_Bcell_Proliferation: Viability Assessment in the BioMAP Diversity Plus: BT Assay for B cell Proliferation (AID 2284227). To be noted: primary human B cells with PBMC. In a few lines:
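Read-out is absorbance at 560 nm from sulforhodamine B staining of total protein, reflecting relative cell numbers in a human B cell and PBMC co-culture after 72 h of chemical exposure. Values were referenced to DMSO.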

Read-out in test [16]: Interleukin 6 (IL6), IL6 (gene 3569)
Put plainly: BSK_BT_xIL6: BioMAP Diversity Plus: BT Assay for Interleukin 6 (IL6) Biomarker Activity (AID 2284228). To be noted: primary human B cells with PBMC. In a few lines: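 Secreted IL-6 in the primary human B cell plus PBMC system, measured by Luminex at 24 h post-chemical, DMSO as baseline. Alamar Blue viability: 75,000 cells/well, chemical 1 h before SEB/TSST-1 (20 ng/mL each), 90 h, then 6 h dye.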

Read-out in test [17]: Interleukin 17A (IL17A), IL17A (gene 3605)
Put plainly: BSK_BT_xIL17A: BioMAP Diversity Plus: BT Assay for Interleukin 17A (IL17A) Biomarker Activity (AID 2284229). The following applies: primary human B cells with PBMC. In a few lines: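 Luminex xMAP quantification of secreted IL-17A after 24 h chemical exposure of a primary human B cell/PBMC co-culture. Signal increases fitted relative to DMSO negative control.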

Read-out in test [18]: Tumor necrosis factor (Homo sapiens) (UniProt P01375)
In words: BSK_BT_xTNFa: BioMAP Diversity Plus: BT Assay for Tumor necrosis factor alpha (TNF-alpha) Biomarker Activity (AID 2284230). The following applies: primary human B cells with PBMC. In a few lines: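 Human primary co-culture of B cells and peripheral blood mononuclear cells; TNF-alpha in supernatant, 24 h post-dose, Luminex multiplex; DMSO = baseline.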

In test [19] the target is Estrogen receptor (Homo sapiens) (UniProt P03372). Put plainly: ATG_ERa_TRANS: Attagene TRANS-FACTORIAL HepG2 Assay for human Estrogen Receptor alpha (ERa) (AID 2282970; active means hit-call score of the fitted dose curve at least 0.9, where 1 is the maximum). The following applies: HepG2 Attagene TRANS ERa GAL4 reporter, mRNA. In a few lines: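 Reporter transcripts were measured 24 h after dosing by RT-PCR with fluorescent primer extension and capillary electrophoresis. The system is transiently transfected HepG2 expressing exogenous NR-Gal4 chimeras driving GAL4-UAS reporters; DMSO is the baseline.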
Sequence of Estrogen receptor (Homo sapiens) (P03372 whole entry, looked up, the tested form may be a part): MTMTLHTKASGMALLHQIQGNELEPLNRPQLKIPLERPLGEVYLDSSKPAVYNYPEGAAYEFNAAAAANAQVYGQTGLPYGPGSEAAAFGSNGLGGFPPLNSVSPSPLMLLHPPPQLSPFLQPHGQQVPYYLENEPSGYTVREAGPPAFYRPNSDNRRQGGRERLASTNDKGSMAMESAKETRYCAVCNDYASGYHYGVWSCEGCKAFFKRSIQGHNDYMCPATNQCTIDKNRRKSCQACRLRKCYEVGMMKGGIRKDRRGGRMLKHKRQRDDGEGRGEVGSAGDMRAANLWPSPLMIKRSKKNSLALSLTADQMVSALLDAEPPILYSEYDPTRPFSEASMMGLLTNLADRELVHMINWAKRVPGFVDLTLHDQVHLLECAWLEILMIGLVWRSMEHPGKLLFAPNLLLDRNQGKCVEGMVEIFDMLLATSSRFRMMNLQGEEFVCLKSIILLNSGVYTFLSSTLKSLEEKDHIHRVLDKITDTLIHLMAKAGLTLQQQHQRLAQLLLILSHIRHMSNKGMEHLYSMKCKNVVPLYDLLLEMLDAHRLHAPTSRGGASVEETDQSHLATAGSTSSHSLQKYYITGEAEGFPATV

For test [20], the target named is Retinoic acid receptor alpha (Homo sapiens) (UniProt P10276). Put plainly: ATG_RARa_TRANS: Attagene TRANS-FACTORIAL HepG2 Assay for human Retinoic Acid Receptor alpha (RARa) (AID 2283005; active means hit-call score of the fitted dose curve at least 0.9, where 1 is the maximum). In a few lines:
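Reporter transcripts, measured by RT-PCR with fluorescent labeling and capillary electrophoresis after 24 h dosing, reflect activity of an exogenous human RARa–GAL4 fusion in transiently transfected HepG2. Fitted for increase relative to DMSO.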

Sequence of Tumor necrosis factor (Homo sapiens) (P01375 whole entry, looked up): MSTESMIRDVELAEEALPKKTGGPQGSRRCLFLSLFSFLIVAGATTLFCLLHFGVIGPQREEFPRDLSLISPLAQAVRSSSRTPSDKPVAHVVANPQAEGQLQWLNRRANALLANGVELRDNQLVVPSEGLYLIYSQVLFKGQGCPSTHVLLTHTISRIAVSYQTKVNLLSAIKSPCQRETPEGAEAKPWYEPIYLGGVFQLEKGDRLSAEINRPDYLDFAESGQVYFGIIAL
Sequence of Retinoic acid receptor alpha (Homo sapiens) (P10276 whole entry, looked up, the tested form may be a part): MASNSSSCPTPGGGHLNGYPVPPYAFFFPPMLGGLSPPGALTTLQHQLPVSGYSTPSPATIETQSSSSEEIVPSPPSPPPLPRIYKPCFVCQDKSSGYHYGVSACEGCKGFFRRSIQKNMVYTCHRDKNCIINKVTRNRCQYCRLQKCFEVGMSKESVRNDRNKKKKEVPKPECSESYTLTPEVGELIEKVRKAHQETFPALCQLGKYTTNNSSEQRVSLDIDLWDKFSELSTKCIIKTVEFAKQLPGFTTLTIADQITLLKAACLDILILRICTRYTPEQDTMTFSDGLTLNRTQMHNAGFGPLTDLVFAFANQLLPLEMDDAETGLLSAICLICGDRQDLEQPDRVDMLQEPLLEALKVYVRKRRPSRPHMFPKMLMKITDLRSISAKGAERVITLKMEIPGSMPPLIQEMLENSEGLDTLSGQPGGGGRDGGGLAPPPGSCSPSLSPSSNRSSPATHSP

As for `Cc1cccnc1`, the result in test [1], in [2], in test [3], in test [4], in test [5] and in test [6] was inactive. Moreover, the outcome in test [7], in test [8], in test [9], in [10], in test [11] and in [12] was inactive. Besides, the result in test [13], in [14], in test [15], in [16], in test [17] and in test [18] was inactive.

On to `CCCC(=O)OC/C=C(\C)CCC=C(C)C`, for which the outcome in [19] was inactive.

Turning to `CCCCCCCCCCC1CO1` (centres undefined), the outcome in test [1], in [9], in test [10], in test [12], in [13] and in test [14] was inactive. In addition, the result in test [15], in test [16], in test [17] and in test [18] was inactive. Besides, the AC50 in test [2] is 31.6 µM (active); in test [3], 30.3 µM (active); in [5], 30.9 µM (active); in [6] it was 32.3 µM (active); in test [7] it was 20 µM (active); in test [8] it was 36.7 µM (active). Moreover, the AC50 in test [11] was 32.5 µM (active).

For `CN(C)CCC(c1ccc(Cl)cc1)c1ccccn1` (centres undefined), the outcome in test [1], in test [2], in test [3], in test [4], in test [5] and in test [6] was inactive. Besides, the result in [7], in test [8], in test [9], in test [10], in test [11] and in test [12] was inactive. Also, the outcome in test [13], in [14], in test [15], in test [16], in [17] and in [18] was inactive.

Regarding `Oc1ccc(Cl)cc1C1CCCC1`, in test [19], the AC50 is 4.12 µM (active).

Turning to `COC(OC)C(C)c1ccccc1` (centres undefined), the call in test [19] was inactive.

On to `CN1CCCC1`, for which the result in [19] and in test [20] was inactive.

As to `CC(C)CC(=O)O`, the outcome in test [19] was inactive.

The term AC50 denotes the midpoint of the concentration-response curve, whichever way the signal moves.
